Data published in PubChem BioAssay (Tox21).
Inconclusive results are not listed. A number with no mark means an inactive call. Calls of active or inactive are those of the source. Calls come from the whole dose curve; as a rule, active = well fitted cell-killing curve with a large enough effect in the repeat runs; inconclusive = weak or mixed curves, or effect the other way; inactive = flat fitted curve, though single readings scatter.

Experiment: cAMP Responsive Elements (CRE) small molecule antagonists, cell-based qHTS assay: qHTS cell viability counter screen (AID 2060913); note: nearly all actives have a fitted effect of over 40% in size
Conditions: CRE-bla HEK293T viability, CellTiter-Glo luminescence, 5 h; series mostly up to 92.4 µM; viability change, negative = cytotoxic: at the top concentration
Outline: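 Cytotoxicity counter screen multiplexed with the CRE-bla antagonist read: HEK293T cells in DMEM with dialyzed FBS and 25 mM HEPES were treated 3 hrs under 0.25 uM final NKH477, then viability measured by CellTiter-Glo luminescence.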
% is set by controls: 0 for no effect and ±100 for the full control effect; potency is the fitted concentration of half-maximal effect.

| Structure (SMILES) | viability change, negative = cytotoxic | Potency |
| --- | --- | --- |
| CCc1cc(Cl)c(OC)c(C(=O)NC[C@@H]2CCCN2CC)c1O | 0.355% [at 42.5 µM] |  |
| CCCC(=O)O[C@]1(C(=O)CO)CC[C@H]2[C@@H]3CCC4=CC(=O)CC[C@]4(C)[C@H]3[C@@H](O)C[C@@]21C | -1.52% [at 42.5 µM] |  |
| Cc1cn([C@@H]2O[C@H](CO)[C@@H](O)[C@@H]2F)c(=O)[nH]c1=O | -1.86% [at 42.5 µM] |  |
| CCCCNC(=O)NCCCC | -3.56% |  |
| CCCCO | 5.29% |  |
| CC(C)(c1ccccc1)c1ccc(Nc2ccc(C(C)(C)c3ccccc3)cc2)cc1 |  | inactive |
| Cc1cc(C)c(O)c(C)c1 |  | inactive |
| O=C(O)c1ccncc1 | -5.68% |  |
| CC(C)CCCC(C)(C)O | -6.23% |  |
| S=c1[nH][nH]c(=S)s1 | 0.22% |  |
| CC(CC1c2ccccc2CCc2ccccc21)CN(C)C (stereo not given) | -0.565% [at 42.5 µM] |  |
| CC1=NN(c2cccc(S(=O)(=O)O)c2)C(=O)C1 | 1.63% |  |
| O=C(CCCCCCCCC#CI)Oc1ccccc1 | 9.18% [at 42.5 µM] |  |
| O=C(Nc1ccccc1)OCC(CN1CCCCC1)OC(=O)Nc1ccccc1 (stereo not given) | -0.391% [at 42.5 µM] |  |
| CCCCCCCCCc1ccc(OCCOCCO)cc1 |  | 22.8 µM (active) |
| O=C(/C=C/c1ccc(O)c(O)c1)O[C@@H]1C[C@@](OC(=O)/C=C/c2ccc(O)c(O)c2)(C(=O)O)C[C@@H](O)[C@@H]1O | -1.55% [at 42.5 µM] |  |
| CN(C)C(=O)Nc1ccc(Oc2ccc(Cl)cc2)cc1 | -2.59% |  |
| Nc1ccc(N)c2ccccc12 | -20.2% |  |
| COc1ccc(OC)c(NC(=O)CC(C)=O)c1 | 4.24% |  |
| CCOc1ccccc1OCC1CNCCO1 (stereo not given) | 0.659% [at 42.5 µM] |  |

| Structure (SMILES) | viability change, negative = cytotoxic | Potency |
| --- | --- | --- |
| CC/C=C\C#N | -10.9% |  |
| C=CC(=C)CC/C=C(\C)CCC=C(C)C | 13.3% [at 18.9 µM] |  |
| Cc1onc(-c2ccccc2)c1-c1ccc(S(N)(=O)=O)cc1 | 2.62% [at 42.5 µM] |  |
| CCCCCCCCCCCC(=O)OCC | -0.154% |  |
| CCc1cccc(CC)c1NC(=O)C(=O)O | 0.131% |  |
| CN(C)C(=O)C1(N2CCCCC2)CCN(CC[C@@]2(c3ccc(Cl)c(Cl)c3)CN(C(=O)c3ccccc3)CCO2)CC1 |  | 64.1 µM (active) |
| CN1CCC(N(Cc2cccs2)c2ccccc2)CC1 | -2.25% [at 42.5 µM] |  |
| O=[N+]([O-])c1ccc(Oc2ccc([N+](=O)[O-])cc2)cc1 | 2.33% |  |
| CCCCOC(=O)c1ccccc1 | 9.1% |  |
| O=C(CC(C(=O)OC1CCCCC1)S(=O)(=O)O)OC1CCCCC1 (stereo not given) |  | inactive |
| CC(C)(C)C1CCC(=O)CC1 | -3.94% |  |
| Cc1ccc2c(ccc3ccccc32)c1 | 5.35% |  |
| O=[N+]([O-])c1ccc(/C=N\O)o1 | 6.89% [at 42.5 µM] |  |
| CC(C)(C)NC(=O)[C@@H]1C[C@@H]2CCCC[C@@H]2CN1C[C@@H](O)[C@H](Cc1ccccc1)NC(=O)[C@H](CC(N)=O)NC(=O)c1ccc2ccccc2n1 |  | 61.9 µM (active) |
| C=C(CC)C(=O)c1ccc(OCC(=O)O)c(Cl)c1Cl |  | inactive |
| CCCCCCCCCC[N+](C)(CCCCCCCCCC)CCC[Si](OC)(OC)OC |  | 27.3 µM (active) |
| CN1C(CSCC(F)(F)F)Nc2cc(Cl)c(S(N)(=O)=O)cc2S1(=O)=O (stereo not given) | 1.52% [at 42.5 µM] |  |
| Cc1cccc2nccnc12 | -2.62% |  |
| COc1cc(N)c(Cl)cc1C(=O)NC1CCN(CCCOc2ccc(F)cc2)CC1OC (stereo not given) | 1.27% [at 42.5 µM] |  |
| CC(C)(C)C1CCC(CC2=C(O)c3ccccc3C(=O)C2=O)CC1 (stereo not given) | 6.86% [at 42.5 µM] |  |
